# In PubChem BioAssay (EPA / NIEHS):
# “And” between values parts separate entries of the source, which are not always exact repeats. Equal entries are not always repeated. The source made the active and inactive calls. Rule for the calls: active = hit-call score of the fitted dose curve at least 0.9, where 1 is the maximum; inactive = score below 0.9.
# Read-out: Plasminogen activator inhibitor-1 (PAI1), SERPINE1 (gene 5054)
# Assay: BSK_KF3CT_PAI1: BioMAP Diversity Plus: KF3CT Assay for Plasminogen activator inhibitor-1 (PAI1) Biomarker Activity (AID 2284252)
# Settings: primary human keratinocytes with fibroblasts
# Procedure: BSK_KF3CT is a cell-based, multiplexed-readout assay that uses keratinocytes and foreskin fibroblasts, a human skin primary cell co-culture, with measurements taken at 24 hours after chemical dosing in a 96-well plate.BSK_KF3CT_PAI1 is an assay component measured in the BSK_KF3CT assay. It measures PAI-1 antibody related to regulation of gene expression using ELISA technology.Data from the assay component BSK_KF3CT_PAI1 was analyzed at the endpoint, BSK_KF3CT_PAI1, in the positive analysis fitting direction relative to DMSO as the negative control and baseline of activity. Using a type of binding reporter, gain or loss-of-signal activity can be used to understand protein changes. To generalize the intended target to other relatable targets, this assay endpoint is annotated to the 'cytokine' intended target family, where the subfamily is 'plasmogen activator inhibitor'.
# The levels of cell surface (or secreted, indicated by the prefix "s") biomarker endpoints were measured by ELISA. Overt cytotoxicity to cells in confluent adherent cultures (all systems other than the BT system) was assessed by measuring total protein levels using sulforhodamine B (SRB) staining in parallel cultures at the time of biomarker measurements, indicated as SRB endpoints. For proliferation assays for adherent cell types, individual cell types are cultured at sub-confluence and relative cell numbers quantified by SRB staining at time points optimized for each system (48 h: 3C and CASM3C systems; 72 h: BT and HDF3CGF systems; 96 h: SAg system). SRB was performed by staining cells with 0.1% SRB after fixation with 10% TCA and reading wells at 560 nm.Viability and proliferation of PBMC (T cells) was quantified by Alamar Blue reduction for the SAg and BT systems. For PBMC viability (referred to as PBMC Cytotoxicity within the assay endpoint names), cells were plated (75,000/well in a 96-well plate) and then chemical samples added for 1 h before addition of activators, SEB and TSST-1 (20 ng/mL final concentration each). Cells were incubated for 90 h. Then, Alamar Blue (20 uL/well) (Invitrogen, Cat DAL1100) was added for 6 h, and the plates were read with a fluorescence microplate reader at 546/580 nm (excitation/emission). For PBMC proliferation, cells were plated and activated as above but incubated for only 16 h prior to addition of Alamar Blue. Plates were read after 6 h.
Compound,outcome,AC50
Cc1c(C(N)=O)cc([N+](=O)[O-])cc1[N+](=O)[O-],inactive,
OC(C(F)(F)F)(C(F)(F)F)C(O)(C(F)(F)F)C(F)(F)F,,36.1 µM (active) and 25.2 µM (active)
COc1cc(CNC(=O)CCCC/C=C/C(C)C)ccc1O,inactive,
CC[N+](CC)(CC(=O)Nc1c(C)cccc1C)Cc1ccccc1 (tested in a mixture with another compound),inactive,
CC(C)C1OCCN1CCOC(=O)NCCCCCCNC(=O)OCCN1CCOC1C(C)C (configuration not stated),inactive,
C1CN(CCOCCN2CCOCC2)CCO1,inactive,
CN(C)Cc1cc(C(C)(C)C)c(O)c(C(C)(C)C)c1,inactive,
CCC[Si](OC(C)=O)(OC(C)=O)OC(C)=O,inactive,
O=[N+]([O-])c1cc(S(=O)(=O)Nc2ccccc2)ccc1Nc1ccccc1,,25.9 µM (active) and 16.2 µM (active)
COc1ccccc1Oc1c(NS(=O)(=O)c2ccc(C(C)(C)C)cc2)nc(-c2ncccn2)nc1OCCO,inactive,
COc1ccc(C(=O)c2ccccc2O)c(O)c1,inactive,
CCCCC(CC)COC(=O)C=Cc1ccc(OC)cc1 (configuration not stated),inactive,
